Results: ChEMBL document CHEMBL4513216, “Probing the Open Global Health Chemical Diversity Library for Multistage-Active Starting Points for Next-Generation Antimalarials” (ACS Infect Dis, 2020)
Screen size: about 68,000 compounds; about 2,700 (4%) showed an effect of 50% or more. The list comes from a sample in which strong results are over-represented; it also holds similar structures and randomly drawn compounds.

Test system: Plasmodium berghei
Experiment: Screen against P. berghei liver stage (PbLuc), transformed with Luciferase, at 2uM
Assay type: functional, HepG2
Details: tested at 2 uM

| SMILES | INHIBITION |
| --- | --- |
| O=C(CCC1CCCC1)N1CCC(c2cc3ncccc3c(O)n2)CC1 | 22.39% |
| Cc1cnc(CN(C)Cc2cccc(OC(F)(F)F)c2)cn1 | 8.59% |
| Cc1cc(C)c(CNC(=O)NCc2ccc3c(c2)CCC3)c(=O)[nH]1 | -7.02% |
| Cc1ccccc1C(=O)NCC(O)c1ccc(F)c(F)c1 (configuration not stated) | 60.13% |
| O=C(O)CSc1nnc(-c2cn[nH]c2)n1-c1ccccc1C(F)(F)F | 71.98% |
| CS(=O)(=O)c1cccc(C(=O)NCCCN2CCc3ccccc3C2)c1 | 5.59% |
| O=C(NC1CC1)N1CCN(c2cnccn2)CC1 | 11.24% |
| CC(C)c1nc(CN2CCCC(Cn3cncn3)C2)cs1 (configuration not stated) | 5.52% |
| CC(CNC(=O)N1CCC(CO)CC1)Cc1cccs1 (configuration not stated) | 21.24% |
| CN1CCC(N(C)c2ccccc2CNCc2ccco2)CC1 | 24.6% |
| Cc1nc(C(=O)N[C@H]2COC[C@@H]2N2CCCCC2)cs1 | 11.19% |
| Cc1csc(C(Cc2ccsc2)NC(=O)CN(C)Cc2ccccn2)n1 (configuration not stated) | 7.39% |
| CCN(CC)S(=O)(=O)CC(=O)N1CCc2ccc(C)cc21 | -13.17% |
| O=C1COC2(CCN(Cc3nccs3)CC2)CN1CC1CC1 | 7.86% |
| COC(=O)CNC(=O)c1ccn(-c2ccc(Cl)c(Cl)c2)n1 | -14.28% |
| Cc1cc2c(cc1NC(N)=O)OCO2 | 23.3% |
| c1coc(CN2C[C@@H]3OCCN(CC4CCCO4)[C@@H]3C2)c1 (some centres not stated) | -44.46% |
| CC(O)CN1CCC(CN(C)Cc2ccc(C#N)cc2)CC1 (configuration not stated) | -3.99% |
| COc1ccnc(N2CCN(C(=O)c3cscn3)CC2)n1 | 50.98% |
| Cn1ncc2c1C(COCC1CC1)CN(Cc1nccs1)C2 (configuration not stated) | -44.9% |
| CS(=O)(=O)NCc1cnc2n1CCN(Cc1ccsc1)CC2 | -75.39% |
| Cc1ccc(CN2CC[C@H]3CO[C@H](CN4CCCC4)[C@H]3C2)o1 | 50.85% |

| SMILES | INHIBITION |
| --- | --- |
| O=c1[nH]c(-c2ccc(Cl)cc2)nc2c1CCNC2 | 57.21% |
| COc1cccc(-c2n[nH]cc2C(=O)NC(C)CC(=O)O)c1 (configuration not stated) | 1.06% |
| O=C(NCC1CCCN1Cc1ccccc1)NCC1(O)CCC1 (configuration not stated) | -19.78% |
| CCN1CC2(CC1=O)CN(Cc1ccccn1)CCN(C(C)=O)C2 (configuration not stated) | 28.2% |
| CN(Cc1ccccc1)CC(O)Cn1cnc2cc(F)ccc2c1=O (configuration not stated) | -75.13% |
| Cc1cc(CC(=O)NC2CCCN(Cc3ccccc3)C2=O)n[nH]1 (configuration not stated) | -8.63% |
| COc1cccc(NC(=O)NCc2cnn(C)c2)c1 | 7.33% |
| CCc1ccccc1C(=O)N1CCCC1CC(=O)c1cnn(C)c1 (configuration not stated) | -7.41% |
| OCC(CO)Nc1nc(C(F)F)nc2ccccc12 | -11.32% |
| CCN1CCN(C2CCN(Cc3noc(C4CC4)n3)CC2)C1=O | 24.65% |
| CC(O)CN1CCN(Cc2nnc(C3CC3)o2)CC1 (configuration not stated) | 7.54% |
| COc1ccc(SC(C)C(=O)N2CCC(NC(=O)C3CC3)CC2)cc1 (configuration not stated) | 61.74% |
| Cc1ccc(NCCCNc2nccc(-c3cn(C)nc3C)n2)nc1 | 37.5% |
| COCC1CN(Cc2ccc(C)o2)Cc2cnn(CC3CCOCC3)c21 (configuration not stated) | -24.39% |
| COc1c(C2CCCN2C(=O)c2cc(C3CC3)on2)c(C)nn1C (configuration not stated) | -47.94% |
| O=C([C@H]1CC[C@@H]2[C@@H](CCN2Cc2nccs2)O1)N1CCCCO1 | 23.93% |
| CCc1nnc(CN(CC)C(=O)C2CC(=O)N(CC)C2)o1 (configuration not stated) | 6.84% |
| CCn1cc(NC(=O)NCC(c2cccc(F)c2)N(C)C)cn1 (configuration not stated) | -41.59% |
| COc1ccc(C)cc1-n1c(COC(C)C)n[nH]c1=O | -19.78% |
| CC(OCC1CC1)C(=O)Nc1cccc(C(=O)Nc2ccncc2)c1 (configuration not stated) | 10.72% |
| CS(=O)(=O)NC[C@@H]1OC[C@H]2CN(C(=O)c3ccccc3)CC[C@H]21 | 39.18% |
| COc1cccn(Cc2nnc(-c3cccc(F)c3)o2)c1=O | 25.02% |

| SMILES | INHIBITION |
| --- | --- |
| Cc1nc(C)c(C(=O)NCCNC(=O)Cc2cccc(F)c2)s1 | 30.91% |
| CCn1nccc1S(=O)(=O)N1CCC2(CCCN(C(C)C)C2=O)C1 (configuration not stated) | 17.2% |
| Nc1nnc(CCNc2ncnc3c2CCN(C(=O)C2CC2)C3)s1 | 11.9% |
| O=C(Cc1cccs1)N1C[C@H]2CC[C@@H](C1)N(Cc1ccccn1)C2=O | 14.63% |
| O=C(c1ncccn1)N1C[C@@H]2CN(Cc3cccnc3)CCO[C@@H]2C1 | 22.62% |
| Cc1nc(C)n(CC2CCCCN2CC(=O)NC2CCOCC2)n1 (configuration not stated) | 60.31% |
| CC(C)(C)S(=O)(=O)CCNC(=O)NCCCc1cccc(F)c1 | 26.02% |
| CNCC1CCC(c2cc(CN(C)C(=O)c3cnccn3)n(C)n2)CC1 (configuration not stated) | 24.98% |
| Cc1cc(N2CCOC(C)(C(=O)N(C)C)C2)ncn1 (configuration not stated) | 58.29% |
| CC(C)(Cn1cnc(-c2ccccc2)c1-c1ccco1)N1CCOCC1 | -9.41% |
| Cn1cc(C(=O)Nc2ccc(CC(=O)NC3CC3)cc2)nn1 | 52.85% |
| Cc1nnc(N2CCOC(Cn3cccn3)C2)c(C#N)c1C (configuration not stated) | 8.7% |
| CCc1ccc2c(c1)C(CCNC(=O)CCc1ccsc1)C(=O)N2 (configuration not stated) | 57.16% |
| COCCCN(C)Cc1nc2c(cnn2C)c(=O)[nH]1 | -135.87% |
| C[S+]([O-])c1nncn1CC(=O)c1ccc(Cl)c(Cl)c1 (configuration not stated) | 20.66% |
| Cn1cc(-c2nc(CN3CCc4c(ncn4C)C3)cs2)cn1 | 14.06% |
| CC1CCN(CCNCc2cc(-c3ccccc3)cn3nnnc23)CC1 | 26.56% |
| CCn1nccc1CNC(=O)C1CCCCC1 | -39.57% |
| CN(CCCNS(=O)(=O)N1CCC2(CC1)OCCO2)c1ccccc1 | 0.12% |
| O=C(CC1CC1)NC[C@]12COC[C@H]1CN(c1ncccn1)C2 | 22.36% |
| Cc1cccc(N2CC[C@@H]3CN(Cc4csc(C)n4)CCO[C@@H]3C2)n1 | 25.87% |
| Cc1cnn(CC2CCCN2c2ncnc3sccc23)c1 (configuration not stated) | 37.87% |

| SMILES | INHIBITION |
| --- | --- |
| CC(C)(C)CC(=O)N1C[C@@H]2C[C@@H]1CN2 | 74.88% |
| NC(=O)c1cccc2nc([C@H]3CCN(Cc4ccccn4)C3)[nH]c12 | 50.72% |
| O=C(NCc1cc(N2CCOCC2)ncn1)c1cccc(CO)n1 | -15.77% |
| CC(C)(C)CN1CCCC(O)(CN2CCc3[nH]ncc3C2)C1=O (configuration not stated) | -92.69% |
| Cc1nc(-c2ccco2)ccc1C(=O)NCCCN1CCOCC1 | -48.23% |
| O=C(CCS(=O)(=O)C1CCCC1)NCc1ccccc1Cn1cncn1 | 31.57% |
| Cc1nc(N2CCN(C)CC2)ncc1C(=O)N1CC[C@](C)(O)[C@H](C)C1 | -5.13% |
| CNC(=O)c1cccc(CNC(C)c2ccc(F)cc2N(C)C)c1 (configuration not stated) | 55.25% |
| c1csc(CN2Cc3[nH]nc(COCC4CC4)c3C2)c1 | 58.98% |
| COc1cc(N2CCN(Cc3ccsc3)C(CCO)C2)nc(N)n1 (configuration not stated) | 39.92% |
| CCCN1CCN(C(=O)c2cccc(C)n2)[C@H]2CS(=O)(=O)C[C@H]21 | 6.84% |
| CC(NC(=O)CCCOc1ccccc1Cl)c1ccncc1 (configuration not stated) | -37.84% |
| CN(C)C(=O)CCC[S+]([O-])Cc1ccc(Cl)c(Cl)c1 (configuration not stated) | -32.8% |
| Cc1ccnc(NC(=O)c2ccc(Cl)o2)c1 | 5.48% |
| Cc1nc(CCNC(=O)NC2CCCc3c2cnn3CCO)cs1 (configuration not stated) | -47.76% |
| CCc1nnc2n1CCN(C(=O)Cc1csc(-c3ccco3)n1)C2 | -5.2% |
| Cn1c(CCNC(=O)Nc2cn[nH]c2)nc2ccc(F)cc21 | 55.36% |
| CC(C)CNC(=O)CN1CCCC(c2ccc(C(=O)O)cc2)C1 (configuration not stated) | 50.67% |
| NC(=O)CCSc1ccccc1NCc1ccc(Cl)s1 | 22.75% |
| O=C(NCC1CCN(CCc2ccccc2)C1)NCC1(O)CCC1 (configuration not stated) | -69.19% |
| c1csc(CN2CCC3(CCOCC3COCC3CC3)CC2)n1 (configuration not stated) | -23.51% |
| Cn1ncc2c1CN(C(=O)Cc1ccccn1)CC2COCC1CC1 (configuration not stated) | -4.69% |

| SMILES | INHIBITION |
| --- | --- |
| CCN(CCNC(=O)C1CCN(C(C)=O)CC1)c1ccccc1C | 31.13% |
| CC(C)n1nc2c(cc1=O)CN(CCOc1ccc(C#N)cc1)CC2 | 9.8% |
| c1cc(-c2c[nH]c([C@@H]3COCCN3C3CCOCC3)n2)ccn1 | 30.63% |
| COc1cccc(S(=O)(=O)NC(=O)COc2c(C)cccc2C)c1 | 60.31% |
| CCN(Cc1c(F)cccc1F)Cn1nc(C)c2c(C)onc2c1=O | 62.13% |
| CN(C)C(=O)CN1CCCCC1c1nc(N)ncc1-c1cccc(F)c1 (configuration not stated) | 65.76% |
| O=C(c1ccc(O)nc1)N1CCN(C(=O)c2ccc(F)cc2F)CC1 | 19.06% |
| Cc1nc(N2CCOCC2)nc2c1CCN(C(=O)C1CCCCC1)CC2 | 36.99% |
| Cc1nc(N[C@H]2COC[C@@H]2N2CCCCC2)c2c(C)nn(C)c2n1 | -11.88% |
| N#Cc1ccc(CNCC2CCN(CCO)CC2)cc1 | 1.07% |
| CN(Cc1ccco1)[C@@H]1CN(C(=O)c2ccnnc2)[C@@H]2CCCO[C@H]12 | 7.08% |
| O=C1CCC2(CCN(Cc3cscn3)CC2)CN1CC1CCCO1 (configuration not stated) | 40.47% |
| CN(C)c1cccc(C(=O)Nc2cnn(Cc3ccncc3)c2)c1 | -34.79% |
| Cc1nc(C(=O)N(C)C2CC(=O)N(Cc3ccccc3)C2=O)cs1 (configuration not stated) | 50.42% |
| Cc1noc(C)c1CC(=O)N1CCC(Nc2cccnn2)CC1 | -57.89% |
| Cn1cc(-c2nc(CN3CCN(CCO)CC3)cs2)cn1 | 53.03% |
| CC(Cn1cccn1)NC(=O)NCc1cccnc1OC1CCCC1 (configuration not stated) | 39.32% |
| CN(Cc1cccc(F)c1)C(=O)CN1CCCCC1Cn1cncn1 (configuration not stated) | 3.3% |
| CCN1CC(C(=O)NCc2noc(Cc3ccccc3)n2)CCC1=O (configuration not stated) | -17.86% |
